In PubChem BioAssay (NCI):
This is part of a sample that, as a whole, favours compounds with a hit. Of some 83,000 tested, about 20% had one in any assay.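 Testing used 96-well plates and a 48-hour single-concentration exposure. Example: -40 means 40% of the starting cells died.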 Unmarked numbers belong to inactive results. Calls of active or inactive are those of the source. Rule for the calls: active = growth percent below 10; inactive = the rest.

Experiments:
Assay in all cases: NCI-60 one-dose screen, 48 h (100 = growth as untreated, 0 = no growth, -100 = all killed)
Settings in all cases: 10 µM unless noted
SK-MEL-2 melanoma = test system: SK-MEL-2 melanoma
SN12C renal = test system: SN12C renal
UO-31 renal = test system: UO-31 renal
TK-10 renal = test system: TK-10 renal
ACHN renal = test system: ACHN renal
CAKI-1 renal = test system: CAKI-1 renal
A498 renal = test system: A498 renal
CCRF-CEM leukemia = test system: CCRF-CEM leukemia
MOLT-4 leukemia = test system: MOLT-4 leukemia
EKVX NSCLC = test system: EKVX NSCLC

SMILES | growth (SK-MEL-2 melanoma) | growth (SN12C renal) | growth (UO-31 renal) | growth (TK-10 renal) | growth (ACHN renal) | growth (CAKI-1 renal) | growth (A498 renal) | growth (CCRF-CEM leukemia) | growth (MOLT-4 leukemia) | growth (EKVX NSCLC)
NS(=O)(=O)c1ccc(N2CC(c3nc4ccccc4[nH]3)CC2=O)cc1 (stereo not drawn) | 102% | 97.3% | 76.6% | 128% | 91.9% | 97.3% | 110% | 98.3% | 96.3% | –
CC(=O)c1nn(-c2ccccc2)c(=Nc2ccccc2)cc1C | 114% | 97.7% | 86.2% | 104% | 86.7% | 99.1% | 103% | – | 94.3% | –
Cc1[nH]c(=O)[nH]c(=O)c1CCSSCCc1c(C)[nH]c(=O)[nH]c1=O | 102% | 104% | 83.3% | 101% | 104% | 97.1% | 107% | – | 100% | –
CCCCNCCCN(CCCC)CCCNCCCC | 112% | 89% | 83.7% | 97.3% | 104% | 91.1% | 94.6% | – | 103% | –
Cc1ccc(C2=NNC(c3sc(Cl)nc3Cl)C2)cc1 (stereo not drawn) | 89.3% | 40.8% | 78.3% | 133% | 112% | 96.6% | 97.2% | 18% | 8.29% (active) | –
CC(C)=CCNc1ncnc2c1ncn2C1OC(COP(=O)(O)O)C(O)C1O (stereo not drawn) | 69.4% | 32.4% | 39.6% | – | 28.2% | 16.3% | -7.75% (active) | 11.4% | 6.19% (active) | –
CCCCCCCSc1ncnc2[nH]ncc12 | 72.7% | 86.1% | – | 81.1% | 88.7% | – | 88.7% | 76% | 75.4% | –
C/C(=C\CCc1ccoc1)CC/C=C(\C)CCCNc1ccc(F)cc1 | 106% | 76.2% | – | 113% | 97.9% | 88.7% | 79.7% | 58.7% | 59.6% | –
COc1ccc([N+](=O)[O-])c(S(=O)(=O)c2ccc(Cl)cc2)n1 | 92.9% | 74.5% | – | 81.1% | 26.9% | 49.6% | 110% | -11.5% (active) | 2.58% (active) | –
COc1ccc(-n2cnc3cc(C(=O)N4CCCCC4)ccc32)cc1 | 111% | 95% | – | 110% | 97.9% | 98.5% | 96.3% | 98% | 98% | –
CCOC(=O)C(C(=O)OCC)C1CCCCC1 | 110% | 106% | 91.8% | 101% | 102% | – | – | – | 102% | –
COc1ccc(-c2c3c(N)nc(-c4ccncc4)nc3nc3c2c(C)nn3-c2ccccc2)cc1 | 48.1% | 83.7% | 85.4% | 47% | 3.79% (active) | 36% | – | – | 51.2% | –
Cc1ccc(C2=Nc3c(ccc4c(C)c(C)c(=O)oc34)OC2)cc1 | 95.8% | 98.7% | 82.6% | 108% | 99.1% | 92.2% | – | – | 101% | –
COc1cc(/C=C\C(C)=N\Nc2ccccc2)ccc1O | – | 92.6% | 66% | 94.5% | 97.6% | 82.3% | 110% | 30.7% | 70.9% | 94.1%
NC(=O)c1cc(Cl)ccc1NC(=O)c1ccccc1-c1ccccc1 | -12.2% (active) | – | 30.7% | 41.6% | 34.9% | 26.4% | 27.5% | 7.4% (active) | 13.3% | –
N[C@H](CS)C(=O)O | – | 107% | 92.4% | 97.3% | 102% | 70.4% | 117% | 90.8% | 104% | 97.7%

SMILES | growth (SK-MEL-2 melanoma) | growth (SN12C renal) | growth (UO-31 renal) | growth (TK-10 renal) | growth (ACHN renal) | growth (CAKI-1 renal) | growth (A498 renal) | growth (CCRF-CEM leukemia) | growth (MOLT-4 leukemia) | growth (EKVX NSCLC)
CCCCCCC(CC#N)(CCC)CCCC (stereo not drawn) | 123% | 97.8% | 97.6% | 102% | 99% | – | 100% | – | 97.5% | –
CCOc1cc(CCNS(=O)(=O)c2ccc(C)cc2)c(C(C)=O)cc1OCC | 86.1% [100 µM] | 80.5% [100 µM] | – | 84.6% [100 µM] | 75.5% [100 µM] | 36% [100 µM] | 62.1% [100 µM] | – | 9.64% [100 µM] (active) | –
CCSc1ncc(Br)c(Sc2nc(N)nc3nc[nH]c23)n1 | – | 80.9% | 70% | 72.7% | 77.6% | 57.7% | 95.9% | 12.5% | 3.06% (active) | 36.7%
CC(=O)c1ccc(NS(=O)(=O)c2ccc([N+](=O)[O-])cc2)cc1 | 95.1% | – | 77.8% | 100% | 93.8% | 96.9% | 90.5% | 93.8% | 87.1% | –
O=C1NC(=O)/C(=C\c2ccco2)S1 | 105% | 95.8% | 67.5% | 102% | 100% | – | 75.8% | 95.9% | 111% | –
O=C(CN1CCN(c2ccc(Cl)cc2)CC1)N1CCN(c2nnc(-c3ccc(Cl)cc3)c(-c3ccc(Cl)cc3)n2)CC1 | – | 75.5% | 37.9% | 102% | 68.5% | 168% | 56.9% | 10.4% | -40.9% (active) | 71.2%
C[C@]12CCC(=O)C=C1CC[C@H]1[C@@H]3C[C@@H](O)[C@](O)(C(=O)CO)[C@@]3(C)C[C@H](O)[C@@]12F | – | 82.9% | 74.1% | 104% | 104% | 78.5% | 97.2% | 97.1% | 84.1% | 88.4%
CCCCCc1c(C)[nH]c(/C=C2\N=C(c3ccc[nH]3)C=C2Oc2ccc(Cl)cc2)c1C | -73.1% [100 µM] (active) | -7.03% [100 µM] (active) | – | -6.56% [100 µM] (active) | -48% [100 µM] (active) | -22.7% [100 µM] (active) | -49% [100 µM] (active) | – | -23.6% [100 µM] (active) | –
COc1c(Br)cc(C(c2cc(Br)c(OC)c(Br)c2)c2ccccc2C(=O)O)cc1Br | 114% | 96% | 68.9% | 106% | 91.2% | 91.6% | 107% | – | 89.4% | –
O=Cc1ncc(-c2ccc(C(F)(F)F)cc2)c(NC2CCCCCC2)n1 | -79.8% [100 µM] (active) | -87.4% [100 µM] (active) | -90.8% [100 µM] (active) | -94.9% [100 µM] (active) | -99.5% [100 µM] (active) | – | -73.1% [100 µM] (active) | – | -60% [100 µM] (active) | –
COc1cccc(-c2nc3cc(NC(=O)c4ccc(Cl)c(C#N)c4)ccc3o2)c1 | 63.8% | – | 34.3% | -12.5% (active) | 36.2% | 26.4% | 61.6% | 71.1% | 78.4% | –
O=C(COc1ccc(/C=C2\Cc3ccccc3C2=O)cc1)c1ccc(Cl)cc1 | – | 98.9% | -7.83% (active) | 133% | 107% | 78.2% | 108% | 95.2% | 95.9% | 101%
COC(=O)[C@H](CCCCNC(=O)OCc1ccccc1)NC(=O)[C@@H](NC(=O)Nc1cc(C(F)(F)F)cc(C(F)(F)F)c1)C(C)C | -77.3% [100 µM] (active) | -88.3% [100 µM] (active) | – | -44% [100 µM] (active) | -99.4% [100 µM] (active) | -36.3% [100 µM] (active) | -5.02% [100 µM] (active) | – | -7.72% [100 µM] (active) | –
CC(NC(N)=S)c1ccccc1 (stereo not drawn) | – | 98.3% | 93.2% | 99% | 108% | 104% | 98.1% | 129% | 98.8% | 103%
COc1ccc2c(c1)CC[C@@H]1[C@@H]2CC[C@]2(C)[C@@H](O)C(=O)C[C@@H]12 | – | 96.1% | 85.2% | 109% | 94.9% | 97.4% | 95.7% | 91.8% | 90.8% | 102%
